Values joined by “and” are separate entries in the source; they are usually repeats but may differ in a detail not shown here. Equal values may be shown once. In all, about 5,500 compounds went through this assay and about 2,000 (36%) were called active. Roughly 18% stayed inconclusive and do not appear here. The list shows a part of the results. A number with no mark means an inactive call. Rule as the data show it: active = normalized growth mostly below about 0.91 (no sharp cut-off); inconclusive = no clear call, values can overlap the other calls; inactive = mostly above about 0.92.
Experiment: chemical genetic growth profiling, strain panel (AID 1159580);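 also: tested at 20 µM; growth read once vehicle control cultures reached saturation at 30 °C; 1 = growth at the plate median or of vehicle wells; lower values mean less growth of the strain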
Settings: S. cerevisiae deletion strains, growth OD

O=C(Nc1ccc([N+](=O)[O-])cc1Cl)c1cc(Cl)ccc1O
normalized growth (locus YAL021C, strain ccr4, active compounds read low): 0.798 (active) | normalized growth (locus YAL026C, strain drs2, active compounds read low): 0.931 | normalized growth (locus YAL030W, strain snc1, active compounds read low): 0.937 | normalized growth (locus YAL040C, strain CLN3, active compounds read low): 0.969 | normalized growth (locus YBL061C, strain skt5, active compounds read low): 0.818 (active) | normalized growth (locus YBR009C, strain hhf1, active compounds read low): 0.896 (active) | normalized growth (locus YBR021W, strain FUR4, active compounds read low): 0.898 | normalized growth (locus YBR023C, strain chs3, active compounds read low): 0.757 (active) | normalized growth (locus YBR171W, strain sec66, active compounds read low): 1.01 | normalized growth (locus YBR229C, strain ROT2, active compounds read low): 0.991 | normalized growth (locus YBR231C, strain swc5, active compounds read low): 0.69 (active) | normalized growth (locus YBR279W, strain paf1, active compounds read low): 0.748 (active) | normalized growth (locus YCL011C, strain gbp2, active compounds read low): 0.944 | normalized growth (locus YCL016C, strain dcc1, active compounds read low): 0.458 (active) | normalized growth (locus YCL029C, strain bik1, active compounds read low): 1.15 [resistant] (active) | normalized growth (locus YCL061C, strain MRC1 (second series), active compounds read low): 0.999 | normalized growth (locus YCL069W, strain vba3, active compounds read low): 0.959 | normalized growth (locus YCR088W, strain abp1, active compounds read low): 0.97 | normalized growth (locus YDL005C, strain med2, active compounds read low): 1.09 [resistant] (active) | normalized growth (locus YDL035C, strain GPR1, active compounds read low): 0.856 (active) | normalized growth (locus YDL040C, strain nat1, active compounds read low): 0.681 (active) | normalized growth (locus YDL074C, strain BRE1, active compounds read low): 0.895 | normalized growth (locus YDL101C, strain DUN1, active compounds read low): 0.983 | normalized growth (locus YDL185W, strain tfp1, active compounds read low): 1.01 | normalized growth (locus YDL192W, strain arf1, active compounds read low): 1.01 | normalized growth (locus YDR001C, strain nth1, active compounds read low): 0.989 | normalized growth (locus YDR069C, strain doa4, active compounds read low): 1.03 | normalized growth (locus YDR101C, strain arx1, active compounds read low): 1.22 [resistant] (active) | normalized growth (locus YDR137W, strain rgp1, active compounds read low): 0.18 (active) | normalized growth (locus YDR150W, strain NUM1, active compounds read low): 0.878 (active) | normalized growth (locus YDR159W, strain sac3, active compounds read low): 0.785 (active) | normalized growth (locus YDR162C, strain NBP2, active compounds read low): 0.832 (active) | normalized growth (locus YDR195W, strain ref2): 1.24 [resistant] (active) | normalized growth (locus YDR297W, strain sur2, active compounds read low): 0.938 | normalized growth (locus YDR318W, strain mcm21, active compounds read low): 1.03 | normalized growth (locus YDR334W, strain swr1, active compounds read low): 0.981 | normalized growth (locus YDR335W, strain msn5, active compounds read low): 0.997 | normalized growth (locus YDR363W, strain ESC2, active compounds read low): 0.95 | normalized growth (locus YDR388W, active compounds read low): 0.989 | normalized growth (locus YDR392W, strain spt3, active compounds read low): 0.828 | normalized growth (locus YDR502C, strain sam2, active compounds read low): 1.02 | normalized growth (locus YEL003W, strain gim4, active compounds read low): 1.07 | normalized growth (locus YEL037C, strain rad23, active compounds read low): 1.01 | normalized growth (locus YEL061C, strain CIN8 (second series), active compounds read low): 1 | normalized growth (locus YEL061C, strain CIN8, active compounds read low): 0.965 | normalized growth (locus YER002W, strain NOP16, active compounds read low): 0.884 (active) | normalized growth (locus YER015W, strain faa2, active compounds read low): 0.901 (active) | normalized growth (locus YER016W, strain bim1, active compounds read low): 0.772 (active) | normalized growth (locus YER110C, active compounds read low): 0.934 | normalized growth (locus YER111C, strain swi4, active compounds read low): 1.16 [resistant] (active) | normalized growth (locus YER155C, strain BEM2 (second series), active compounds read low): 0.985 | normalized growth (locus YER155C, strain BEM2, active compounds read low): 0.99 | normalized growth (locus YER167W, strain BCK2, active compounds read low): 0.929 | normalized growth (locus YFR010W, strain ubp6, active compounds read low): 0.959 | normalized growth (locus YGL078C, strain dbp3, active compounds read low): 1.01 | normalized growth (locus YGL086W, strain mad1, active compounds read low): 0.954 | normalized growth (locus YGL167C, strain pmr1, active compounds read low): 0.606 (active) | normalized growth (locus YGL173C, strain kem1, active compounds read low): 0.994 | normalized growth (locus YGL227W, strain vid30, active compounds read low): 0.997 | normalized growth (locus YGL240W, strain doc1, active compounds read low): 0.6 (active) | normalized growth (locus YGL248W, strain PDE1, active compounds read low): 0.932 | normalized growth (locus YGL253W, strain hxk2, active compounds read low): 0.933 | normalized growth (locus YGR078C, strain PAC10, active compounds read low): 0.948 | normalized growth (locus YGR135W, strain pre9, active compounds read low): 1.03 | normalized growth (locus YGR252W, strain gcn5, active compounds read low): 1.01 | normalized growth (locus YHR013C, strain ard1, active compounds read low): 0.627 (active) | normalized growth (locus YHR027C, strain rpn1, active compounds read low): 0.944 | normalized growth (locus YHR030C, strain SLT2, active compounds read low): 0.922 and 0.995 | normalized growth (locus YHR079C, strain IRE1 (second series), active compounds read low): 1.14 [resistant] (active) | normalized growth (locus YHR079C, strain IRE1, active compounds read low): 0.981 | normalized growth (locus YHR094C, strain hxt1, active compounds read low): 1.05 | normalized growth (locus YHR129C, strain ARP1, active compounds read low): 0.944 | normalized growth (locus YHR142W, strain chs7, active compounds read low): 0.967 | normalized growth (locus YHR200W, strain rpn10, active compounds read low): 1 | normalized growth (locus YIL066C, strain RNR3, active compounds read low): 0.9 | normalized growth (locus YIL073C, strain SPO22, active compounds read low): 1.59 [resistant] (active) | normalized growth (locus YIL125W, strain kgd1, active compounds read low): 1 | normalized growth (locus YIR030C, strain dcg1, active compounds read low): 1.14 [resistant] (active) | normalized growth (locus YJL092W, strain hpr5, active compounds read low): 0.965 | normalized growth (locus YJL095W, strain BCK1 (second series), active compounds read low): 0.91 (active) | normalized growth (locus YJL095W, strain BCK1, active compounds read low): 0.91 and 1 | normalized growth (locus YJL115W, strain asf1, active compounds read low): 1.05 | normalized growth (locus YJL129C, strain trk1, active compounds read low): 1.13 | normalized growth (locus YJL134W, strain LCB3, active compounds read low): 0.978 | normalized growth (locus YJL154C, strain vps35, active compounds read low): 0.979 | normalized growth (locus YJL164C, strain tpk1, active compounds read low): 0.952 | normalized growth (locus YJL166W, strain qcr8, active compounds read low): 0.758 (active) | normalized growth (locus YJL168C, strain set2, active compounds read low): 0.996 | normalized growth (locus YJL187C, strain SWE1 (second series), active compounds read low): 0.903 | normalized growth (locus YJR043C, strain POL32, active compounds read low): 0.929 | normalized growth (locus YJR066W, strain TOR1, active compounds read low): 0.904

From PubChem BioAssay AID1159580 (chemical genetic matrix, 2015)
